Screens: PubChem, National Center for Advancing Translational Sciences (NCATS)
Most compounds without a hit are left out; they make up all but 2.4% or so of the library.
Pol eta inh-1: inhibitors of human DNA polymerase eta | AID 588591 | recombinant Pol eta, fluorescent DNA replication assay | 1.2% of 390,000 active | Potency, µM (series often up to 114 µM), without a hit: at the highest dose activity change, negative = inhibition, hits mostly inhibitors | Q9Y253; note: % is set by controls: 0 for no effect and ±100 for the full control effect
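Fluorescent replication assay: 50 nM final substrate added after a 15 min room-temperature compound preincubation with 10 nM enzyme. Signal taken at 0 min and again at 10 min.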
FEN1 inh-1: blocks human flap endonuclease 1; 0.35% of 390,000 active; Potency, µM (doses to about 114 µM), inactives show at the top dose activity change, negative = inhibition, actives largely listed as inhibitors; Recombinant FEN1 flap cleavage, fluorescence, 15 min; note: % is set by controls: 0 for no effect and ±100 for the full control effect; nearly all actives have a fitted effect of over 65% in size
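Enzyme 10 nM, 15 min RT preincubation with compound; start with substrate 50 nM final; reads at 0 and 15 min; qHTS titration, four-parameter Hill fit.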
Pol kappa inh-1: blocks human DNA polymerase kappa activity; Q9UBT6; purified Pol kappa, fluorescent DNA synthesis assay, 10 min; Potency, µM (doses to about 107 µM), inactives show top-dose activity, negative = inhibition, usual class: inhibitors; 0.53% of 400,000 active; AID 588579; note: % is set by controls: 0 for no effect and ±100 for the full control effect
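Readout: fluorescence, taken kinetically at 0 and 10 min. Conditions: 10 nM Pol kappa, 15 min RT compound preincubation, 50 nM substrate final. Controls: enzyme-free buffer wells.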
POLI inh: inhibitors of human DNA polymerase iota | Potency, µM (highest dose often 115 µM), inactives show top-dose activity, negative = inhibition, usual class: inhibitors | AID 588590 | 1% of 390,000 active | Q9UNA4 | Pol iota fluorescent replication assay, 10 min
Target sequence (Q9UNA4 whole entry, looked up): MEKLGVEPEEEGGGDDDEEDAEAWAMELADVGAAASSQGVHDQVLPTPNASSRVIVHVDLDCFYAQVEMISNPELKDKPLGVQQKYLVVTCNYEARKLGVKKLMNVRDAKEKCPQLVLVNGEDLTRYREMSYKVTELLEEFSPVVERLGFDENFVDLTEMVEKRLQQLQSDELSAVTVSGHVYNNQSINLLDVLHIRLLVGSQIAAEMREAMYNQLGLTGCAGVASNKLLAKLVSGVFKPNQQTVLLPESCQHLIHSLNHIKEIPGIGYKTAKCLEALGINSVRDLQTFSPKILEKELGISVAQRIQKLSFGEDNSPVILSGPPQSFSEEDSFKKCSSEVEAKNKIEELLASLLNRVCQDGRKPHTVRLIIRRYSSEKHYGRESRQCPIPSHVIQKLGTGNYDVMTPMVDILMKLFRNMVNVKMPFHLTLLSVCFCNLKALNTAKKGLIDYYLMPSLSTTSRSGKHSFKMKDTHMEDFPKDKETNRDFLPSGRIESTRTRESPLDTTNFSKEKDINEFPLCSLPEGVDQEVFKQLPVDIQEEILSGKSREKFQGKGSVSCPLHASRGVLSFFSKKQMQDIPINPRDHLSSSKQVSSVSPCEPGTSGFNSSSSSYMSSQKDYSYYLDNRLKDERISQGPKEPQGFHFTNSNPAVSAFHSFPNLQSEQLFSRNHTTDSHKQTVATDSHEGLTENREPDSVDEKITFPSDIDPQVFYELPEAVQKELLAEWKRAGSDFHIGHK
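Pol iota at 10 nM preincubated 15 min with compounds at room temperature; reaction started with fluorescent substrate, 50 nM final. Fluorescence read kinetically at 0 and 10 min; buffer-only wells as negative control.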
Pol beta inh: inhibitors of human DNA polymerase beta. Pol beta primer extension/strand displacement, fluorescence kinetic. Potency, µM (highest dose often 114 µM), without a hit: at the highest dose activity change, negative = inhibition, most hits filed as inhibitors. 1.3% of 340,000 active; note: % is set by controls: 0 for no effect and ±100 for the full control effect
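Enzyme-only controls used 10 nM Pol beta; buffer lacking enzyme served as negative control. Compound preincubated 15 min, then 50 nM substrate added; 0 and 10 min reads at room temperature.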
WRN helicase inh: blocks human WRN helicase; 0.46% of 360,000 active; Potency, µM (highest dose often 114 µM), for the others: at the highest dose activity change, negative = inhibition, hits mostly inhibitors; WRN helicase unwinding, fluorescent forked duplex, kinetic; note: % is set by controls: 0 for no effect and ±100 for the full control effect; nearly all actives have a fitted effect of over 55% in size
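Kinetic fluorescence helicase assay: unwinding of a quenched forked DNA duplex (100 nM final) with 2 mM ATP final raises red fluorescence (525/598 nm). Compounds sat 15 min at room temperature with 20 nM WRN beforehand.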
PGK validate: blocks T. brucei phosphoglycerate kinase | shares compounds with Pol kappa inh-1 | TbPGK coupled GAPDH assay, Kinase-Glo luminescence | Potency, µM (titrated, usually from 57.5 µM), inactives show top-dose activity change, negative = inhibition, actives largely listed as inhibitors | AID 686980 | 79% of 500 active; note: % is set by controls: 0 for no effect and ±100 for the full control effect; nearly all actives have a fitted effect of over 65% in size
Pol iota confirm: Human Pol iota inhibitor confirmatory assay; shares compounds with Pol kappa inh-1; Pol iota primer extension, TAMRA/BHQ fluorescence; Potency, µM, usual class: inhibitors; 77% of 1,500 active; AID 720496
Pol kappa inh-2: confirmation of human DNA polymerase kappa inhibitors; 76% of 920 active; shares compounds with Pol eta inh-1; Potency, µM, usual class: inhibitors; AID 720501; purified Pol-kappa, fluorescent strand-displacement substrate
Pol eta inh-2: Pol eta (human) inhibition, cherry-pick confirmation | shares compounds with Pol eta inh-1 | Pol eta primer extension, TAMRA/BHQ fluorescence, 10 min | Potency, µM, most hits filed as inhibitors | 64% of 2,600 active | AID 720502
FEN1 inh-2: confirmation of human FEN1 inhibitors | shares compounds with FEN1 inh-1 | FEN1 flap cleavage, TAMRA/BHQ2 fluorogenic DNA substrate | Potency, µM, actives largely listed as inhibitors | 79% of 880 active | AID 720498; note: nearly all actives have a fitted effect of over 60% in size
Starred values were filed as active, the others as inactive; ? = inconclusive; / = no result given; [ ] = another dose, or the depositor's remark. Calls come from the whole dose curve; as a rule, active = well fitted curve in the direction sought with a large enough effect; inconclusive = small, poorly fitted or top-dose-only effect, or another doubt; inactive = no such curve, though single readings can be large; an effect the other way counts as inactive or inconclusive. Potency is the fitted concentration of half-maximal effect.

SMILES	Pol eta inh-1	FEN1 inh-1	Pol kappa inh-1	POLI inh	Pol beta inh	WRN helicase inh	Pol iota confirm	Pol eta inh-2	others
O=C(O)CC1(CC(=O)O)Nc2ccccc2SC1=O	-14.6%	-1.0%	1.5%	-22.4%	/	-1.9%	/	/
Cc1cc(N2CCCCC2)nc2ccccc12	-6.2%	0.0%	-6.2%	70.8%	9.9%	-19.0%	/	/
COC(=O)c1ccc(-c2ccc(C(c3c(C)[nH][nH]c3=O)c3c(C)[nH][nH]c3=O)o2)cc1	25.1µM*	-12.0%	?	3.55µM*	20µM*	?	?	75.7*
CN(C)c1ccc(CN(C(=O)/C=C/c2ccccc2Cl)C2CCS(=O)(=O)C2)cc1 (centres undefined)	-23.1%	-16.5%	-14.9%	-3.6%	12.3%	-1.6%	/	/
Oc1ccc(CCNc2c3ccccc3nc3ccccc23)cc1O	?	17.8µM*	?	39.8µM*	7.08µM*	50.1µM*	75.2*	/	FEN1 inh-2=3.01*
O=c1c2ccccc2c(C=Nc2cccc(O)c2)c(O)n1-c1ccc2c(c1)OCO2	12.6µM*	-4.3%	-21.7%	?	39.8µM*	-34.3%[57.1 µM]	?	?
O=C(C1COc2ccccc2O1)N1CCCC1 (centres undefined)	-11.4%	-4.6%	8.8%	-0.9%	-21.9%	7.0%	/	/
O=C(Nc1ccc(-c2ccco2)cc1)C1CCCN(Cc2ccc(CO)o2)C1 (centres undefined)	-28.8%	-7.2%	-13.9%	?	18.4%	-3.8%	/	/
CN(CC(=O)Nc1c(Cl)cccc1Cl)C(=O)c1cccc(-n2cccc2)c1	20µM*	-10.6%	79.4µM*	14.1µM*	/	50.1µM*	16.8*	30.1*
CC(=O)c1ccc(NC(=S)Nc2ccn(Cc3ccc(Br)cc3)n2)cc1	-15.4%	-9.3%	-4.2%	99.8%	7.1%	-5.4%	/	/
CN(C)C(CNC(=O)c1cc(-c2ccco2)nc2ccccc12)c1ccccc1 (centres undefined)	11.2µM*	?	25.1µM*	?	/	?	33.6*	75.7*	FEN1 inh-2=?
O=C(COC(=O)c1ccc([N+](=O)[O-])o1)NC1CCCCC1	?	?	-20.9%	79.4µM*	/	-1.6%[11.6 µM]	?	?	FEN1 inh-2=6.75*
Cc1cccc(C(=O)N[C@H](C(=O)Nc2nc(C)cs2)C(C)C)c1	-21.9%	14.9%	-13.9%	-2.6%	-16.2%	8.7%	/	/
CCOC(=O)N1CCC(Nc2ccc3nnc(-c4ccccc4)n3n2)CC1	-17.3%	-2.2%	-5.9%	17.1%	?	-3.3%	/	/
CCN(CC)S(=O)(=O)c1ccc(S(=O)(=O)NCc2cccs2)cc1	-1.7%	3.4%	-9.3%	5.5%	39.4%	-33.8%	/	/
COc1ccccc1NS(=O)(=O)c1cc(NC(=O)c2ccc3c(c2)OCCO3)ccc1C	-25.5%	8.6%	0.1%	?	27.5%	-27.4%	/	/	PGK validate=2.3%
Nc1cccc2c(O)cc(S(=O)(=O)O)cc12	2.82µM*	8.91µM*	8.91µM*	3.16µM*	/	?	6.7*	6.01*	PGK validate=5.17µM*;Pol kappa inh-2=2.67*;FEN1 inh-2=42.6*
Cc1[nH][nH]c(=O)c1C(c1ccc(-c2cccc(C(=O)O)c2)o1)c1c(C)[nH][nH]c1=O	12.6µM*	-18.1%	89.1µM*	2.24µM*	20µM*	?	67*	30.1*
CC(=O)c1cccc(OCC(=O)N(C)CC(=O)NCc2ccco2)c1	3.16µM*	?	35.5µM*	7.94µM*	/	?	15*	5.36*	PGK validate=3.26µM*;Pol kappa inh-2=18.9*
O=C(O)CN1C(=O)/C(=C\c2cc(Br)ccc2OCc2ccccc2F)SC1=S	?	?	-14.0%	-24.7%	?	1.7%[11.6 µM]	/	?
COc1ccc(-c2nnc(SCC(=O)Nc3c(C)cccc3C)nc2-c2ccc(OC)cc2)cc1	-19.8%	-11.1%	-13.4%	-21.7%	-13.3%	/	/	/
Cc1ccc([N+](=O)[O-])cc1S(=O)(=O)Nc1ccc(C(=O)NCc2ccccn2)cc1	?	-1.9%	?	?	/	-24.9%	/	?
N#C/C(=C\c1ccc(OCc2ccc(F)cc2)cc1)C(=O)Nc1cccc(C(=O)O)c1	39.8µM*	?	?	?	?	?	?	?	Pol kappa inh-2=42.3*;FEN1 inh-2=?
CN(C)CCCNc1c2ccccc2nc2ccccc12	22.4µM*	11.2µM*	25.1µM*	8.91µM*	2.24µM*	?	10.6*	/	Pol kappa inh-2=9.47*;FEN1 inh-2=8.49*
O=S(=O)(O)c1cc(O)c2cc(Nc3ccccc3)ccc2c1	2.82µM*	50.1µM*	31.6µM*	3.16µM*	/	11.2µM*	29.9*	16.9*	PGK validate=9.19µM*;Pol kappa inh-2=3.36*;FEN1 inh-2=84.9*
CCC(CC)C1C(C#N)=C(N)Oc2cc(C)oc(=O)c21 (centres undefined)	9.4%	7.0%	-4.4%	-2.8%	-8.0%	-4.6%	/	/
COc1ccc2c(C)nc(Nc3nc(C)c(C)c(=O)[nH]3)nc2c1	?	44.7µM*	10.8%	8.3%	200.4%	1.7%[57.1 µM]	53.2*	75.7*
COc1cc(C)c2c(c1C=O)Oc1c(c(C)c(O)c3c1C(O)OC3=O)OC2=O (centres undefined)	15.8µM*	?	22.4µM*	44.7µM*	7.94µM*	50.1µM*	42.3*	21.3*	PGK validate=4.61µM*;FEN1 inh-2=75.7*
C=C(C)C(=O)Nc1cccc(C2=NOC3(C2)C[C@@H](C(N)=O)N(C(=O)CCCCC)C3)c1 (some centres undefined)	1.41µM*	25.1µM*	7.94µM*	8.91µM*	2µM*	39.8µM*	18.9*	3.01*	PGK validate=0.58µM*
COc1ccc(-c2nn(C)c3sc(C(=O)NCCN(C)C)cc23)cc1OC	?	17.8µM*	?	17.8µM*	31.6µM*	?	?	/	FEN1 inh-2=30.1*
